# Only a selection was taken, and the strongest signals are over-represented in it overall.
# How the values were obtained:
# Test in all cases: glycan array binding signal (z-score within array); higher = stronger binding
# Details in all cases: glycan notation: IUPAC condensed, linker removed
# [1] = target: Gal(b1-4)GlcNAc(b1-3)Gal(b1-4)GlcNAc
# In short: (§1)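 Glycan array data came from 3228 arrays in the Consortium for Functional Glycomics database, and only arrays with an available protein sequence were kept. Glycan names were put into IUPAC-condensed notation, and columns mapping to the same glycan were averaged. The binding signal is a within-array Z-score, averaged across arrays of one protein sequence run at different concentrations or buffers and across linkers. A negative Z-score can be read as non-binding.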
# [2] = target: Gal(b1-4)GlcNAc(b1-6)GalNAc
# In short: as §1
# Gal3S6S(b1-4)GlcNAc6S = target: Gal3S6S(b1-4)GlcNAc6S
# In short: as §1
# GalNAc(a1-3)GalNAc = target: GalNAc(a1-3)GalNAc
# In short: as §1
# [3] = target: GalNAc(a1-3)GalNAc(b1-3)Gal(a1-4)Gal(b1-4)GlcNAc
# In short: as §1
# GalNAc(b1-3)Gal = target: GalNAc(b1-3)Gal
# In short: as §1
# [4] = target: GalNAc(b1-3)Gal(a1-6)Gal(b1-4)Glc
# In short: as §1
# [5] = target: GalNAc(b1-4)GlcNAc(b1-2)Man
# In short: as §1
# GalNAc(b1-4)GlcNAc6S = target: GalNAc(b1-4)GlcNAc6S
# In short: as §1
# GlcNAc(b1-4)GlcNAc = target: GlcNAc(b1-4)GlcNAc
# In short: as §1
# [6] = target: GlcNAc(b1-4)GlcNAc(b1-4)GlcNAc
# In short: as §1
# GlcNAc(b1-6)GalNAc = target: GlcNAc(b1-6)GalNAc
# In short: as §1
# Kdn(a2-6)Gal(b1-4)GlcNAc = target: Kdn(a2-6)Gal(b1-4)GlcNAc
# In short: as §1
# [7] = target: Neu5Ac(a2-3)Gal(b1-3)GalNAc
# In short: as §1
# [8] = target: Neu5Ac(a2-3)Gal(b1-3)GlcNAc(b1-4)Gal(b1-4)Glc
# In short: as §1
# [9] = target: Neu5Ac(a2-3)Gal(b1-4)GlcNAc(b1-3)Gal(b1-4)GlcNAc
# In short: as §1
# [10] = target: Neu5Ac(a2-3)Gal(b1-4)GlcNAc(b1-3)[Neu5Ac(a2-3)Gal(b1-4)GlcNAc(b1-6)]GalNAc
# In short: as §1
# [11] = target: Neu5Ac(a2-3)Gal(b1-4)GlcNAc6S
# In short: as §1
# [12] = target: Neu5Ac(a2-8)Neu5Ac(a2-3)Gal(b1-3)GalNAc(b1-4)[Neu5Ac(a2-8)Neu5Ac(a2-3)]Gal(b1-4)Glc
# In short: as §1
# [13] = target: Neu5Ac(a2-8)Neu5Ac(a2-3)Gal(b1-4)GlcNAc
# In short: as §1
# [14] = target: Neu5Ac(a2-8)Neu5Ac(a2-8)Neu5Ac(a2-8)Neu5Ac(a2-3)[GalNAc(b1-4)]Gal(b1-4)Glc
# In short: as §1
# [15] = target: Neu5Gc(a2-8)Neu5Ac(a2-3)Gal(b1-4)GlcNAc
# In short: as §1
# [16] = target: Neu5Gc(a2-8)Neu5Gc(a2-6)Gal(b1-4)GlcNAc
# In short: as §1
binder,measurement,setting,value
"MGL (Homo sapiens), Q8IUN9 (protein) MTRTYENFQYLENKVKVQGFKNGPLPLQSLLQRLCSGPCHLLLSLGLGLLLLVIICVVGFQNSKFQRDLVTLRTDFSNFTSNTVAEIQALTSQGSSLEETIASLKAEVEGFKQERQAGVSELQEHTTQKAHLGHCPHCPSVCVPVHSEMLLRVQQLVQDLKKLTCQVATLNNNASTEGTCCPVNWVEHQDSCYWFSHSGMSWAEAEKYCQLKNAHLVVINSREEQNFVQKYLGSAYTWMGLSDPEGAWKWVDGTDYATGFQNWKPGQPDDWQGHGLGGGEDCAHFHPDGRWNDDVCQRPYHWVCEAGLGQTSQESH",glycan array binding signal (z-score),[1],-0.242
same,glycan array binding signal (z-score),[2],4.14
same,glycan array binding signal (z-score),Gal3S6S(b1-4)GlcNAc6S,-0.242
same,glycan array binding signal (z-score),GalNAc(a1-3)GalNAc,0.346
same,glycan array binding signal (z-score),[3],0.634
same,glycan array binding signal (z-score),GalNAc(b1-3)Gal,3.3
same,glycan array binding signal (z-score),[4],3.77
same,glycan array binding signal (z-score),[5],3.9
same,glycan array binding signal (z-score),GalNAc(b1-4)GlcNAc6S,4.05
same,glycan array binding signal (z-score),GlcNAc(b1-4)GlcNAc,-0.243
same,glycan array binding signal (z-score),[6],-0.253
same,glycan array binding signal (z-score),GlcNAc(b1-6)GalNAc,4.7
same,glycan array binding signal (z-score),Kdn(a2-6)Gal(b1-4)GlcNAc,-0.245
same,glycan array binding signal (z-score),[7],-0.241
same,glycan array binding signal (z-score),[8],-0.251
same,glycan array binding signal (z-score),[9],-0.238
same,glycan array binding signal (z-score),[10],-0.527
same,glycan array binding signal (z-score),[11],-0.244
same,glycan array binding signal (z-score),[12],-0.243
same,glycan array binding signal (z-score),[13],-0.259
same,glycan array binding signal (z-score),[14],3.54
same,glycan array binding signal (z-score),[15],-0.237
same,glycan array binding signal (z-score),[16],-0.246

# From the supplement of paper PMC8728848
